An excerpt weighted towards active compounds, which were near 22% of everything screened.
CYP2C9 inhib = human CYP2C9 inhibition; P11712; hit rate 20% among 96,000; CYP2C9 Supersomes, luciferin-H conversion, luminescence; inhibition, % at 5 µM; AID 777;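 active = blocking of liver enzyme CYP2C9 beyond about 50% at 5 µM, limit read from the data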
Target sequence (P11712 whole entry, looked up): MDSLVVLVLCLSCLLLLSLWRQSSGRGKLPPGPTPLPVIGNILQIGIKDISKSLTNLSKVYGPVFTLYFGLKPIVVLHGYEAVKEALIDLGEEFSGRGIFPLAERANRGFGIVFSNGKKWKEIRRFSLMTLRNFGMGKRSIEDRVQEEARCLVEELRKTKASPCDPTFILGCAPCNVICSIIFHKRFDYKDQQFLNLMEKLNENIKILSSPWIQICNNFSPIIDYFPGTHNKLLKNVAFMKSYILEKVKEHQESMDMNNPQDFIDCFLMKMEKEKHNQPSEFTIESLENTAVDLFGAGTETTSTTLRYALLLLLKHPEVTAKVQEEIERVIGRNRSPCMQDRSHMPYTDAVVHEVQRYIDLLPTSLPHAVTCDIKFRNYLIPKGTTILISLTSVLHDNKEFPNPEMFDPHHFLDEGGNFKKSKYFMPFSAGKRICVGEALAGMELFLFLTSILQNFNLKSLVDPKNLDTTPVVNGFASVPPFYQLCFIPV
CYP2C9 activ = activators of human CYP2C9; P11712; recombinant CYP2C9, luciferin-H conversion, luminescence; hits give high values; factor 1 = untreated enzyme, 0 = blocked; activation factor at 5 µM; hit rate 1.4% among 96,000;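 active = activation factor of 2 or more for CYP2C9 at a 5 µM dose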;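 note: 0 = sulfaphenazole-blocked wells and 1 = vehicle-only wells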
CYP2C19 inh = inhibitors of human CYP2C19; P33261; CYP2C19 Supersomes, luciferin-H EGE luminescence, 30 min; inhibition, % at 5 µM; hit rate 21% among 96,000; AID 778;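 active = CYP2C19 inhibition above a set limit at 5 µM in the primary screen, cut at about 50% in these data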;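 note: plate controls were negative control wells for no effect and 2.5 mM tranylcypromine positive control for full effect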
CYP2C19 act = cytochrome P450 2C19 (human) activation. AID 1025. P33261. recombinant CYP2C19, luciferin-H EGE luminescence; hits give high values; 0 = fully inhibited enzyme, 1 = untreated enzyme. activation factor at 5 µM. 96,000 tested, under 10 active;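 active = activation factor of at least 2 at 5 µM in the primary screen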;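 note: 0 = wells with 2.5 mM tranylcypromine and 1 = vehicle-only wells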
Measles CPE = protection of cells from measles virus; Measles virus-infected cells, CPE protection, absorbance; protection (pct of control), % at 4 µM; hit rate 1.5% among 140,000; AID 841; in the data active = protection mostly above about 24%, no sharp cut-off; inactive = mostly below about 26%
* marks the source's active call; other numbers are inactive results; nt = no result given.

SMILES | CYP2C9 inhib | CYP2C9 activ | CYP2C19 inh | CYP2C19 act | Measles CPE
CN(c1ccc(C(=O)NCc2ccncc2)cc1)S(C)(=O)=O | 41.2 | 0.6 | 0.5 | 1 | 5.4
C=C(C)c1cccc(C(C)(C)NC(=O)NCC2COCCO2)c1 (stereo not drawn) | nt | nt | nt | nt | 5.6
Cc1ccc2cc(CN(C(=O)c3ccco3)c3ccccc3)c(=O)[nH]c2c1 | 22.1 | 0.8 | 17.3 | 0.8 | 9.7
CC(C)CC(=O)NCCCN1CCN(CCCNC(=O)CC(C)C)CC1 | nt | nt | nt | nt | 25.4
Cc1cc(-c2nc3c4c5c(sc4[nH]c(=O)n3n2)CCC5)c(C)o1 | 50.7* | 0.5 | -11.7 | 1.1 | 12.3
Cc1ccc(-c2noc(CCC(=O)NCCN3CCc4ccccc4C3)n2)cc1 | 71.6* | 0.3 | 84.4* | 0.2 | 7.8
COc1ccc(OC)c(C(C(=O)NCc2ccco2)N(C(=O)Cn2nnc3ccccc32)C2CC2)c1 (stereo not drawn) | 9.2 | 0.9 | 49.2 | 0.5 | 5.1
COc1ccccc1-c1cc(C(F)(F)F)n2ncc(S(=O)(=O)c3ccccc3)c2n1 | 96.7* | 0 | 38.4 | 0.6 | 4.3
Cc1c([N+](=O)[O-])ccc(S(=O)(=O)N2CCC(C(N)=O)CC2)c1C | nt | nt | nt | nt | 6.5
Cc1ccc(C(=O)c2ccc([N+](=O)[O-])cc2)cc1C | 25.8 | 0.7 | 21.9 | 0.8 | 19.8
CCN(CC)Cc1ccccc1Sc1ccccc1 | nt | nt | nt | nt | 10.1
C/C(CC1CC(COCC(C)C)OC1=O)=N\Nc1nc(-c2ccccc2)cs1 (stereo not drawn) | 72.0* | 0.3 | 89.0* | 0.1 | 12.2
COc1ccccc1-c1nnc(SCC(=O)NC2CCS(=O)(=O)C2)n1CCc1ccccc1 (stereo not drawn) | nt | nt | nt | nt | 58.8*
NC(=O)NC(c1ccccc1)c1ccccc1 | 28.5 | 0.7 | 80.0* | 0.2 | 6.6
CCOC(=O)C1=C(C)NC(=O)NC1c1ccc(OCC(=O)N2CCCCC2)cc1 (stereo not drawn) | 21.4 | 0.8 | 4.9 | 1 | 19.9
Cc1ccc(S(=O)(=O)NC2=C(N3CCN(c4ccccc4F)CC3)C(=O)c3ccccc3C2=O)cc1 | 60.6* | 0.4 | 37.7 | 0.6 | 14.4
COc1ccc(-c2nnc(COc3ccc4ccccc4c3)o2)cc1OC | 35.2 | 0.6 | 47.4 | 0.5 | 2.3
COCCNc1nc(SCC(=O)N2CCN(c3ccccc3)CC2)nc2ccccc12 | nt | nt | nt | nt | 25.0
CCCCC(CC)C(=O)NCCCN1CCN(CCCNC(=O)C(CC)CCCC)CC1 (stereo not drawn) | 11.4 | 0.9 | 4.4 | 1 | 35.9*
CC1=C(C(=O)OC2CCCCCCC2)C(c2cccc(O)c2)NC(=O)N1 (stereo not drawn) | 80.8* | 0.2 | 81.2* | 0.2 | 2.1
c1ccc(Cn2nnnc2C(c2cccs2)N2CCOCC2)cc1 (stereo not drawn) | 4.6 | 1 | 63.0* | 0.4 | 6.0
CCOC(=O)C1=C(C)NC(SCC(N)=O)=C(C#N)C1c1ccncc1 (stereo not drawn) | 75.4* | 0.2 | 81.5* | 0.2 | 8.8
Cc1ccc(S(=O)(=O)NC(C)C(c2cccs2)N2CCN(C)CC2)cc1 (stereo not drawn) | nt | nt | nt | nt | 9.9
CCC(C)(C)NC(=O)c1ccc(S(=O)(=O)N(C)c2ccccc2OC)cc1 | 64.7* | 0.4 | 15.0 | 0.8 | 8.1
Cc1nn(Cc2ccc(C(=O)Nc3nccs3)cc2)c(C)c1Cl | 7.8 | 0.9 | 0.7 | 1 | 3.9
SMILES | CYP2C9 inhib | CYP2C9 activ | CYP2C19 inh | CYP2C19 act | Measles CPE
CCCn1c(=O)c2ccccc2n2c(SCc3c(C(=O)OCC)oc4ccccc34)nnc12 | 64.1* | 0.4 | 58.9* | 0.4 | 3.2
CCOC(=O)c1ccc(NC(=O)c2ccc3c(c2)OCO3)cc1 | -0.1 | 1 | 2.9 | 1 | 22.1
COc1cc(C)c(S(=O)(=O)N2CCN(C)CC2)cc1C | -14.2 | 1.1 | 62.0* | 0.4 | 5.5
CN(C)c1nc(SCc2ccccc2Cl)nc2c1CCCC2 | 21.0 | 0.8 | 79.8* | 0.2 | 2.3
O=C(Nc1ccc2c(c1)OCCO2)C1CCCN(S(=O)(=O)c2cccs2)C1 (stereo not drawn) | 46.6 | 0.5 | 41.5 | 0.6 | 6.1
COc1ccc(Cl)cc1S(=O)(=O)n1nnc2ccccc21 | -8.8 | 1.1 | -0.8 | 1 | 3.5
O=S(=O)(c1ccc(Cl)cc1)c1ccccn1 | -107.6 | 2.1* | 16.9 | 0.8 | 2.3
COc1ccccc1-c1nc(-c2cccc(C)c2)no1 | -16.7 | 1.2 | 49.0 | 0.5 | 5.4
CCCCSc1nnc2n(CCc3ccccc3)c(=O)c3c4c(sc3n12)COC(C)(C)C4 | 50.6* | 0.5 | 80.5* | 0.2 | 25.6
c1ccc(OCCCc2nc(-c3ccccn3)no2)cc1 | 33.2 | 0.7 | 80.5* | 0.2 | 16.0
Cc1cccc(-n2ccnc2SCC(=O)Nc2cc(C)on2)c1 | 15.8 | 0.8 | 24.9 | 0.8 | 30.3*
COc1ccc(C(C)(C)C)cc1NC(=S)NCCN1CCOCC1 | nt | nt | nt | nt | 4.3
CCCCOc1cccc(OCC(=O)Nc2nc3ccccc3[nH]2)c1 | nt | nt | nt | nt | 3.6
CCCS(=O)(=O)c1nc(S(=O)(=O)c2ccc(C)cc2)c(N2CCc3ccccc3C2)s1 | nt | nt | nt | nt | 16.8
Cn1cc(C(=O)c2ccc(Cl)cc2Cl)cc1C(=O)N/N=C(\N)COc1ccccc1 | 19.3 | 0.8 | 2.3 | 1 | 6.3
CCOC(=O)C1=C(C)N(C)C(=S)NC1c1ccc(Cl)cc1Cl (stereo not drawn) | nt | nt | nt | nt | 10.9
Cc1ccc(C(=O)N/C(=C\c2cccs2)C(=O)NCc2ccncc2)cc1 | -0.1 | 1 | 9.0 | 0.9 | 46.8*
CCN1CCN(C(=S)NCCc2ccccc2)CC1 | 2.3 | 1 | 38.6 | 0.6 | 7.3
CCC(C)[C@H](NC(=O)NCC1CCCO1)C(=O)OC (stereo partly drawn) | -12.4 | 1.1 | -14.3 | 1.1 | 3.9
CCCc1cc(C(=O)NCc2cccs2)no1 | 32.5 | 0.7 | 74.1* | 0.3 | 14.1
CN(C(=O)c1c(Cl)nc2sccn12)C1CCCCC1 | -13.9 | 1.1 | 31.0 | 0.7 | 23.3*
CC(C)OCCCNC(=O)CCC(=O)NNc1nc2ccccc2c2nc(-c3ccccc3)nn12 | nt | nt | nt | nt | 2.0
Cc1sc2nc(CN3CCOCC3)nc(NS(=O)(=O)c3ccc4c(c3)OCCO4)c2c1C | 80.2* | 0.2 | 31.4 | 0.7 | 9.8
CCCc1[nH][nH]c(=O)c1C(c1ccc(Cl)cc1)C(C#N)C#N (stereo not drawn) | nt | nt | nt | nt | 0.1
COc1ccccc1/C=C/C=N/NC(=O)c1ccncc1 | nt | nt | nt | nt | 7.0
CN(C)c1ccc(/C(=N\O)c2ccccc2)cc1 | -2.6 | 1 | 72.8* | 0.3 | 12.9
O=C(NCc1cccc(Cl)c1)c1cccc(C(F)(F)F)c1 | -31.2 | 1.3 | 62.3* | 0.4 | 1.2
Cc1ccc(C2C3=C(CCCC3=O)N=C3c4ccccc4C(=O)C32)cc1 (stereo not drawn) | nt | nt | nt | nt | -0.2
Cc1[nH]n(-c2ccccc2)c(=O)c1C(C[N+](=O)[O-])c1ccc(Br)cc1 (stereo not drawn) | 94.9* | 0.1 | 53.2* | 0.5 | 12.2
COc1ccc2oc(=O)c(-c3nc(C)cs3)cc2c1 | 54.9* | 0.5 | 76.8* | 0.2 | 0.7

Compound activity from PubChem BioAssay.
